Shown are actives, neighbours in structure and some others; about 4.7% of the full set was active somewhere.
3CLpro inhibitor – SARS-CoV 3CLpro protease inhibition; AID 1706; actives 0.14% (n = 290,000); inhibition, % at 6 µM; P0C6X7; recombinant SARS-CoV 3CLpro, quenched FRET peptide cleavage; in the data active means inhibition above about 12%
FBA Mtb inh – inhibitors of M. tuberculosis fructose-bisphosphate aldolase; inhibition, % at 1 µM; P9WQA3; purified M. tuberculosis FBA, fluorescence read-out; actives 2.3% (n = 360,000); AID 588726
Target sequence (P9WQA3 whole entry, looked up): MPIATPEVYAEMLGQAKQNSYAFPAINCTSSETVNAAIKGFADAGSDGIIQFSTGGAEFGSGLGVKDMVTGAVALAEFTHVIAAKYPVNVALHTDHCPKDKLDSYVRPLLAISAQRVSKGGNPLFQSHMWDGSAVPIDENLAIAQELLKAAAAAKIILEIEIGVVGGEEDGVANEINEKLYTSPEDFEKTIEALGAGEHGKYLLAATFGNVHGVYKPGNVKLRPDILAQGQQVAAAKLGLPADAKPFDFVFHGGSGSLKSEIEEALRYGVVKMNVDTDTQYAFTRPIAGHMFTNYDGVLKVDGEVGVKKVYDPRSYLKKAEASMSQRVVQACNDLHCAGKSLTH
GDH-TPI counter-1 – inhibits GDH-TPI coupling enzymes, artifact for Mtb FBA screen; GDH-TPI coupled enzyme counterscreen, NADH absorbance; inhibition, % at 4.8 µM; actives 1.2% (n = 360,000); in the data active means inhibition above about 30%
RecA splice inh – Mtb RecA intein splicing inhibition | AID 2221 | cell-free RecA intein splicing, fluorescence | P9WHJ3 | actives 0.75% (n = 290,000) | inhibition, % (no concentration beside the values); in the data active means inhibition above about 30%
DUSP3 inh – blocks human VHR1 dual specificity phosphatase. recombinant VHR phosphatase, pNPP absorbance. actives 0.52% (n = 290,000). AID 1654. inhibition, % at 13.3 µM. P51452; in the data active means inhibition above about 50%
Target sequence (P51452 whole entry, looked up): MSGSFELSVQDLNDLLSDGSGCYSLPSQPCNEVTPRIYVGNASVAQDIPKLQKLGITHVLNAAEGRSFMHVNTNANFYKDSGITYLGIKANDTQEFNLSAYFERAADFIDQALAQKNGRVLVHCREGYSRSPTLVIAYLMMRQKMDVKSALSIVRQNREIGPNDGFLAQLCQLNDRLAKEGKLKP
CCHF vOTU inh – blocks the CCHF virus ovarian tumor domain protease. CCHFV vOTU protease, Pep-AMC fluorescence. inhibition, % at 11.5 µM. actives 0.55% (n = 370,000); in the data active means inhibition above about 30%
Mtb FBA confirm – Mtb FBA inhibition, confirmed | shares compounds with FBA Mtb inh | purified M. tuberculosis FBA, fluorescence read-out | inhibition, % at 1 µM | actives 78% (n = 5,600) | AID 651616
GDH-TPI counter-2 – inhibits GDH-TPI coupling enzymes, flagging Mtb FBA hits; inhibition, % at 1 µM; shares compounds with FBA Mtb inh; actives 81% (n = 5,600); GDH-TPI coupled enzyme counterscreen, fluorescence; AID 652141; in the data active means inhibition above about 10%
GDH-TPI dose – GDH-TPI dose response counter-screen for Mtb FBA | shares compounds with FBA Mtb inh | GDH-TPI coupled enzyme assay, fluorescence, artifact counterscreen | IC50, µM | actives 79% (n = 170); call rule not given here
A number is an active result; 0 = inactive; - = no result given; + = active, no number. Unless noted, no stated cut-off is given here; in the data, active means inhibition above about 27%; inactive means the rest.

SMILES	3CLpro inhibitor	FBA Mtb inh	GDH-TPI counter-1	RecA splice inh	DUSP3 inh	CCHF vOTU inh	Mtb FBA confirm	GDH-TPI counter-2	others
Cc1cc(C)c(S(=O)(=O)Cc2ccccc2)c(Cl)n1	0	0	0	0	0	0	-	-
Cc1ccc(CSc2nc3c(c(=O)[nH]2)C(c2ccncc2)C2=C(CCCC2=O)N3)cc1 (stereo unspecified)	0	0	0	0	0	0	-	-
Cn1c(C(=O)NCCCN2CCCC2=O)cc2c(=O)n(C)c3ccccc3c21	0	0	0	0	0	0	-	-
O=C(COC(=O)Cn1cc(C(F)(F)F)ccc1=O)Nc1ccc(Br)cc1F	-	0	0	-	-	0	-	-
O=[N+]([O-])c1ccc(N2CCCC2)c2ncccc12	0	0	0	0	0	0	-	-
O=c1c(-c2ccc(Cl)cc2)coc2c(CN3CCCCC3)c(O)ccc12	0	27	0	0	0	0	0	0
CCCCOc1cccc(C(=O)N(Cc2ccccc2)C2CCS(=O)(=O)C2)c1 (stereo unspecified)	0	0	0	0	0	0	-	-
O=C(CNC(=O)/C=C/c1ccco1)N=Nc1c(O)[nH]c2ccccc12	0	0	0	0	0	0	-	-
Cc1c(C)n2c(SCC(=O)NCc3ccc4c(c3)OCO4)nnc2[nH]c1=O	-	0	0	0	-	0	-	-
Cc1nc2nc(-c3ccc(F)cc3)cn2nc1C	0	50.4	0	0	0	0	43.0	38.0
C=CCn1c(=O)c(C(=O)Nc2ccccc2O)c(O)c2ccccc21	0	29	0	0	0	0	0	24
O=C(O)c1cccnc1Br	0	0	0	0	0	0	-	-
O=C(NCCN1CCC(Cc2ccccc2)CC1)C1CCCN(S(=O)(=O)c2ccccc2[N+](=O)[O-])C1 (stereo unspecified)	-	-	-	-	-	0	-	-
CC(=O)NC(Cc1ccc(C)cc1)C(=O)NC1CCN(c2ncccc2[N+](=O)[O-])CC1 (stereo unspecified)	0	0	0	0	0	0	-	-
Cc1ccc(CCNC(=O)Cn2ccc3cc(S(=O)(=O)N4CCCC4)ccc32)cc1	0	84	0	0	0	0	44	27
Cc1ccc(CNS(=O)(=O)c2c(C)[nH]c(C)c2C(=O)N2CCCCC2)cc1	0	0	0	0	0	0	-	-
COCCNC(=O)c1ccc(-c2cn[nH]c2)c2ccoc12	-	56.6	0	-	-	0	43.5	36.6
O=C(O)c1ccc(-c2nc3ccccc3s2)o1	0	43.8	42.0	0	0	0	35.0	29.4
O=C(NCC1COCCO1)C1CCN(S(=O)(=O)c2ccc(Br)s2)CC1 (stereo unspecified)	-	-	-	-	-	0	-	-
O=C(NCc1ccccn1)C(=O)Nc1cccc2ccccc12	0	0	0	0	0	0	-	-
CSc1ccc(C2Nc3cccc4cccc(c34)N2)cc1	0	0	0	0	0	0	-	-
O=C(c1cccnc1)N1CCC(Oc2ccc(C(=O)N3CCCC(O)C3)cc2)CC1 (stereo unspecified)	0	27.9	0	0	0	0	57.6	30.4
COc1ccccc1CNC(=O)COC(=O)c1ncc(Cl)c(Cl)c1Cl	-	0	0	0	-	0	-	-
CCCC(=O)Nc1ccc2c(c1)C(=O)N(CCC(=O)O)C2=O	0	41	0	0	0	0	116	89
CCCN(CCC)CCCNC(=O)c1cc2c(=O)n(CC)c3ccccc3c2s1	0	27	0	0	0	0	+	+
SMILES	3CLpro inhibitor	FBA Mtb inh	GDH-TPI counter-1	RecA splice inh	DUSP3 inh	CCHF vOTU inh	Mtb FBA confirm	GDH-TPI counter-2	others
Cn1c(-c2ccccc2O)cc2ccccc21	0	31.7	0	0	0	0	139.8	118.6
CCCC(=O)c1c(NCCO)cc(C)oc1=O	0	0	0	0	0	0	-	-
O=C(Oc1ccc2ccc(=O)oc2c1)C1CCCCC1	0	108.4	0	0	0	0	+	+
CCOC(=O)Nc1ccc2c(CN3CCC(C(=O)OC)CC3)cc(=O)oc2c1	0	0	0	0	0	0	-	-
N#Cc1c(NCCN)nc(NCc2ccccc2)c2c1CCN(Cc1ccccc1)C2	0	0	0	-	0	-	-	-
CC(=O)N1N=C(c2ccc3ccccc3c2)OC1(C)C	0	68	0	0	0	0	+	+
CSc1ccc(C(=O)C2CCCN(Cc3cccn3-c3cccnc3)C2)cc1 (stereo unspecified)	0	0	0	0	0	0	-	-
CN(C)CCNC(=O)c1ccc(-c2cnn(C)c2)c2ccoc12	-	85.1	0	-	-	0	104.4	94.0
O=C(Oc1ccc2ccc(=O)oc2c1)c1ccccc1	0	62.7	0	0	0	0	50.4	41.1
CC(c1nc2ccccc2[nH]1)N(C(=O)C1=NNC(=O)CC1)c1ccccc1 (stereo unspecified)	-	0	-	-	-	0	-	-
Cn1c(=O)c2c(nc(Cc3ccc(N)cc3)n2C)n(C)c1=O	0	0	0	0	0	0	-	-
CCN(CC)Cc1c(O)ccc2c(=O)c(-c3ccccc3Cl)coc12	0	85	31	0	0	0	+	+
CCOC(=O)c1nc2sc3c(c2c(=O)[nH]1)CCC(C)C3 (stereo unspecified)	0	101	0	0	0	0	74	57
CC(C(=O)N1CCCC1)N1CCN(c2ccccc2O)CC1 (stereo unspecified)	0	0	0	0	0	0	-	-
Cc1ccc(OCC(=O)N/N=C/C=C/c2ccco2)cc1	0	0	0	0	0	0	-	-
C/C(=N/OCO/N=C(/C)c1ccc(F)cc1)c1ccc(F)cc1	0	0	0	0	0	0	-	-
COc1ccc(-c2oc3ccc(N4CCOCC4)cc3c2/C=C/c2ccc(OC)c(OC)c2)cc1	0	36	40	0	0	0	+	176
N#Cc1cc2c(ccc3ccccc32)oc1=O	0	73	0	0	0	0	168	141
OC[C@H]1O[C@H](c2nc(-c3nc(-c4cccs4)no3)cs2)C[C@@H]1O	-	0	0	-	-	0	-	-
CS(=O)(=O)Nc1ccc(-c2cncc3nccn23)cc1	-	63.4	35.0	-	-	0	65.4	55.6
Cc1cc(=O)oc2cc(OCC(=O)N3CCN(Cc4ccccc4)CC3)ccc12	-	35	0	-	-	0	0	0
Cc1c(C(=O)N(C)Cc2ccc(F)cc2)sc(=O)n1Cc1ccc(Cl)c(Cl)c1	-	0	0	-	-	0	-	-
S=c1[nH]nc(-c2n[nH]c3c2CCC3)n1N=Cc1ccc(Br)s1	-	-	-	-	-	0	-	-
O=c1c2ccccc2nc2n1CCN2Cc1ccc(Cl)cc1	0	34	0	0	0	-	192	170
